Rows were chosen to be rich in hits. Some 4.8% of all compounds tested hit in one or more screens of this group.
hgDAF12 agonist: agonists of H. glycines DAF-12 nuclear receptor; activation, % at 6.8 µM; 1.8% of 370,000 active; HEK293 GAL4-hgDAF12 UAS-luciferase reporter, agonist luminescence; normalized to butyrate control;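 active means activation above a cutoff set at the mean of all screened compounds plus 3 SD, cut at about 10% in these data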;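 further: 0% = DMSO wells and 100% = sodium butyrate wells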
DAX1 inh-1: DAX1 (NR0B1) inhibition, primary screen; inhibition, % at 6.8 µM; 1.1% of 370,000 active; HEK293T StAR-luciferase reporter, SF-1/DAX-1 repression relief; AID 652010;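 active means inhibition above the mean over all tested compounds plus 3 SD, cut at about 3.6% in these data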;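 further: 0% = DAX-1 cells with DMSO and 100% = cells lacking DAX-1 with DMSO; higher inhibition means more luminescence from relief of DAX-1 repression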
hcDAF-12 act: activators of H. contortus DAF-12 nuclear receptor. HEK293 hcDAF-12 lit1-tk-luc reporter, luminescence; 0% DMSO, 100% Δ7-dafachronic acid. activation, % at 6.8 µM. 1.4% of 370,000 active. AID 652067;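 active means activation above the mean of all tested compounds plus 3 SD, cut at about 5.5% in these data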;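 further: 100% = response to 3 µM Δ7-dafachronic acid high control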
DAX1 inh-2: NR0B1 (DAX1) inhibition; 0.99% of 340,000 active; HEK293 Gal4-DAX1 luciferase reporter, luminescence; inhibition, % at 6.75 µM; AID 504766;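 active means inhibition above the mean over all tested compounds plus 3 SD, cut at about 4.2% in these data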;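 further: 0% = DAX1-transfected cells with DMSO and 100% = empty-vector control cells with DMSO; inhibition shows as a rise in luminescence from relieved DAX1 repression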
Target sequence (P51843 207-470 limits assumed): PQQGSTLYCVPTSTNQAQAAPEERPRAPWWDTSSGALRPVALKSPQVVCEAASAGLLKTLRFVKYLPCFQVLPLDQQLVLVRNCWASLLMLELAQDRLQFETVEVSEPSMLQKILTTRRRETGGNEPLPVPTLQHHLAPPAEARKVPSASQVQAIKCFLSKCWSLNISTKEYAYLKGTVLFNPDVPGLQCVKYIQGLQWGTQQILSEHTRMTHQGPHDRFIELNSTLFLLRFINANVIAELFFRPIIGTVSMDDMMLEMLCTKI
SMARCA2 act: activators of SMARCA2 function; MG213 cells, MMTV-luciferase reporter, dexamethasone, overnight; 1% of 370,000 active; activation, % at 9.1 µM; in the data active means activation above about 7.8%;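 further: 0% = vehicle wells and 100% = reference activator wells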
ssDAF12 agonist: activators of S. stercoralis DAF-12 nuclear receptor; HEK293 ssDAF-12/GRIP1 lit1-tk-luc reporter, luminescence; % of 3 µM dafachronic acid response; activation, % at 6.8 µM; 1% of 370,000 active;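 active means activation above the mean over all tested compounds plus 3 SD, cut at about 0.9% in these data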;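 further: 0% = DMSO-only wells and 100% = 3 µM delta7-dafachronic acid wells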
The depositor's hits bear a star; . = not tested or not shown.

SMILES	hgDAF12 agonist	DAX1 inh-1	hcDAF-12 act	DAX1 inh-2	SMARCA2 act	ssDAF12 agonist
Nc1nnc(/C=C/c2ccccc2Cl)s1	11.9*	0.8	3.3	1.1	6.7	-0.6
CC(C)Cc1nc(SCC(=O)NCC2CCCO2)c2c(=O)n(C)c(=O)n(C)c2n1 (stereo not drawn)	-2.0	-0.2	-1.5	-0.3	-1.9	-1.6
CC(C)(C)OC(=O)CC1(C#N)c2ccccc2C(Br)=CN1C(=O)c1ccccc1 (stereo not drawn)	-0.2	-0.1	3.1	0.8	0.8	-0.9
C[C@@H](NC(=O)[C@@H]1CCCN1C(=O)[C@@H]1CCCN1C(=O)c1cccc2ccccc12)c1ccccc1	1.1	-0.3	-1.8	.	-3.1	-1.1
O=C(O)CCCC(=O)Nc1nc2n(n1)C(c1ccc(F)cc1)CC(c1ccc(Cl)cc1)N2 (stereo not drawn)	1.9	0.5	-0.9	0.7	1.5	1.8*
COc1ccc([C@H]2CC(=O)C=C(c3ccc(C)c(F)c3)C2)cc1	-0.3	-0.2	-1.1	2.1	2.8	-1.3
CCOC(=O)c1sc(=NC(=O)/C=C/c2ccccc2)n(C)c1C	2.8	0.3	-0.1	0.1	1.3	-0.9
COc1ccc(NC(=S)Nn2cnnc2)cc1OC	-3.1	-0.8	-0.4	6.4*	-3.6	-2.2
COc1cc(NS(=O)(=O)c2ccc(NC(=S)NC(=O)COc3ccccc3OC)cc2)nc(OC)n1	-1.7	-1.3	-1.6	4.7*	3.5	-1.6
O=Cc1c[nH]c2cccc(OCc3ccccc3)c12	0.8	-1.1	0.5	-1.3	-0.6	-0.2
COc1ccccc1S(=O)Cc1ccc(C(=O)NC2CCCC2)o1 (stereo not drawn)	-1.8	0.9	-0.5	5.5*	-0.4	-1.4
Cc1ccnc(NC(=O)c2cc3ccccc3oc2=O)c1	10.6*	2.9	2.3	2.6	5.3	-0.4
Cc1nc2c(-c3ccccc3)c[nH]n2c(=O)c1Cc1ccccc1	5.5	1.8	1.0	5.7*	3.1	-0.8
CC(C)CC(=O)Nc1ccc2oc(-c3cccnc3)nc2c1	6.4	1.7	0.5	1.6	0.9	-0.9
COC(=O)C[C@H]1c2cc(F)ccc2S(=O)(=O)N1C(C)C	0.9	0.2	-1.3	0.8	0.8	-1.5
COC(=O)c1ccc(NC(=O)Nc2cccc(F)c2)cc1	11.4*	0.2	-0.9	0.8	1.0	-0.4
Cc1ccccc1-c1nnc(SCc2ccccc2F)o1	12.6*	3.9*	6.4*	4.3*	4.5	-0.5
O=S(=O)(Oc1ccc(Cl)cc1)c1cccc2cccnc12	3.2	0.3	-1.4	.	-3.8	-1.3
CCCc1cc(C(=O)NNC(=S)Nc2cccc(C)c2)cs1	10.8*	1.8	-0.1	0.3	1.4	-0.1
O=C(CSc1nnc(COc2ccc(Cl)cc2)n1Cc1ccco1)Nc1ccc2c(c1)OCO2	1.3	-0.4	2.4	.	-1.1	-1.7
CCNC(=S)NNC(=O)c1ccoc1C	1.0	0.2	-2.3	0.0	-0.7	-0.5
Oc1oc(-c2ccc(Br)cc2)nc1/C=N/c1ccccn1	12.6*	1.1	0.6	1.9	3.1	-0.4
Cc1c(NC(=O)c2cccc(NC(=O)Cc3ccccc3F)c2)c(=O)n(-c2ccccc2)n1C	1.9	-0.4	-1.3	-0.5	-0.6	-1.1
O=[N+]([O-])c1cccnc1Nc1ccc(Cl)cc1	4.0	-0.2	2.0	-0.3	-1.7	-0.5
CC1CCN(CC(=O)NC2CCCCC2)CC1	-0.6	0.3	-1.2	4.3*	-0.9	0.0
SMILES	hgDAF12 agonist	DAX1 inh-1	hcDAF-12 act	DAX1 inh-2	SMARCA2 act	ssDAF12 agonist
Cc1ccc(C2CC(c3ccccc3OC(F)F)Nc3ncnn32)cc1 (stereo not drawn)	0.6	-0.2	-1.1	5.3*	1.8	-0.8
O=C(Nc1ccsc1C(=O)O)c1cccc(C(F)(F)F)c1	5.2	1.4	3.0	1.9	2.6	0.1
Cc1ccc2[nH]c(C(=O)O)c(NC(=O)[C@@H]3C[C@@H]3c3ccccc3)c2c1	2.2	-0.2	3.3	0.7	5.0	2.5*
Cc1noc(NS(=O)(=O)c2ccc(N/C=C\C(=O)c3cccc4ccccc34)cc2)c1C	0.8	1.5	1.4	6.6*	-0.1	0.0
COc1ccc(/C=C/C(=O)O)cc1S(=O)(=O)Nc1ccc2c(c1)OCO2	1.3	0.5	-0.2	2.6	-0.5	-1.3
CC(C)NC(=O)Nc1ccc2c(c1)C(=O)N([C@H](C)CO)C[C@H](C)[C@@H](CN(C)C(=O)Nc1ccc(C(F)(F)F)cc1)O2	0.8	0.4	0.8	4.5*	-2.6	-0.4
COc1cccc(-n2c(SCC(=O)NCC3CCCO3)nc3c([nH]c4ccccc43)c2=O)c1 (stereo not drawn)	-3.0	1.0	4.2	-0.5	-2.9	-0.6
COCCC(=O)N1CCC(C(=O)Nc2ccc(Oc3ccccc3)nc2)CC1	3.5	0.0	5.8*	0.3	-2.0	-0.8
O=C(O)c1ccc(-c2nn3c(=O)cc(N4CCNCC4)nc3s2)cc1	1.4	1.4	0.7	.	-3.1	-0.5
CCCCC(=O)Nc1ccc2oc(-c3ccncc3)nc2c1	-0.9	0.8	-1.4	-2.4	0.2	-0.9
Nc1cccc2c1C(=O)c1ccc(Cl)cc1C2=O	6.0	3.7*	2.7	2.1	3.5	-0.8
CCN(CC)S(=O)(=O)c1ccc(-c2csc(C)n2)cc1	-1.3	0.5	-1.4	6.5*	1.8	-0.9
O=S(=O)(c1ccc(F)cc1)N1CCCc2nc(-c3ccc(Br)cc3)ccc21	3.5	-0.9	0.8	.	0.3	-1.0
COC(=O)Cc1ccc(NC(=S)Nc2ccc(N3CCOCC3)cc2)cc1	2.3	-0.3	0.9	-2.0	3.2	-0.2
Cc1nc(-c2ccccc2)nc(Cl)c1Cl	-3.0	0.3	-2.2	0.9	-3.2	-1.2
Cc1cc(OCCN2CCOCC2)ccc1[N+](=O)[O-]	4.2	1.7	5.4	0.3	2.7	0.2
CC[n+]1ccc(/C=C2\Sc3ccccc3N2CCCS(=O)(=O)[O-])c2ccccc21	-1.2	-0.1	3.6	-0.1	-3.6	1.2*
Clc1ccc2c(-c3ccccc3)nc(-c3cccs3)nc2c1	-0.1	-1.2	-0.5	.	3.5	-0.3
COc1ccccc1Cc1c(-c2ccc(F)cc2)nc2c3ccccc3ccn12	4.5	-0.4	5.8*	.	-1.4	0.5
COc1ccc(C=O)cc1-c1cc(C(C)=O)c2n(c1=O)CCC2	0.9	-0.3	-0.9	.	-0.7	1.3*
COC(=O)c1ccc2c(c1)C(=O)/C(=C/c1ccc(O)cc1)O2	4.4	-0.1	-0.5	0.5	4.1	-0.3
CCOc1ccccc1NC(=O)CSc1nnc2c(CC)c(C)nc(N)n12	-0.8	-0.1	-0.9	0.0	7.9*	-1.7
